Common to all, as to assay: NCI-60 one-dose screen, 48 h (100 = growth as untreated, 0 = no growth, -100 = all killed)
In one experiment the test system is SR leukemia. The note with it: 10 µM.
The subject of a further experiment is RPMI-8226 leukemia. The note with it: 10 µM.
The next experiment has as its system OVCAR-8 ovarian. The following applies: 10 µM.
In the next experiment the test system is OVCAR-5 ovarian. The following applies: 10 µM.
The subject of the next experiment is OVCAR-4 ovarian. The note with it: 10 µM.
A further experiment has as its system SK-OV-3 ovarian. The following applies: 10 µM.
A further experiment concerns IGROV1 ovarian. The following applies: 10 µM.
For the next experiment, the system named is HS 578T breast. The note with it: 10 µM.
Another experiment relates to NCI/ADR-RES ovarian. The following applies: 10 µM.
For the next experiment, the system named is T-47D breast. The following applies: 10 µM.
The subject of a further experiment is BT-549 breast. The following applies: 10 µM.
The subject of a further experiment is MDA-MB-435 melanoma. The following applies: 10 µM.
In another experiment the test system is SW-620 colon. The note with it: 10 µM.
A further experiment deals with MCF7 breast. The following applies: 10 µM unless noted.
A further experiment concerns HCT-116 colon. The note with it: 10 µM.
For the next experiment, the system named is HCC-2998 colon. The note with it: 10 µM.
In another experiment the test system is KM12 colon. The following applies: 10 µM.
The test system of another experiment is OVCAR-3 ovarian. The following applies: 10 µM.

About 83,000 compounds went through this panel and 20% of them were active in at least one assay; those are over-represented in the sample as a whole.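 Negative percent growth values reflect cell death: -40 means 40% of the cells present at the start died, and -100 means all died.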 A number with no mark means an inactive call. Calls of active or inactive are those of the source. How the source made its calls: active means growth percent below 10; inactive means the rest.

In the case of `C#CC(C)(O)c1ccc(Cl)cc1` (stereo not given), the growth with SR leukemia is 96.6%; in the experiment with RPMI-8226 leukemia it was 101%; in the experiment on OVCAR-8 ovarian, 105%; in the experiment with OVCAR-5 ovarian, 107%; in the experiment on OVCAR-4 ovarian it was 102%; with SK-OV-3 ovarian it was 90.3%. Besides, the growth in the experiment with IGROV1 ovarian was 111%; in the experiment on HS 578T breast, 106%; with NCI/ADR-RES ovarian, 92.4%; with T-47D breast it was 86.1%; in the experiment on BT-549 breast, 105%; with MDA-MB-435 melanoma it was 110%. Also, the growth in the experiment with SW-620 colon is 109%; with MCF7 breast, 97%; in the experiment on HCT-116 colon, 96.8%; with HCC-2998 colon, 97.8%; with KM12 colon, 105%.

As to `Cc1ccc(/C(C#N)=C/c2ccc3c(c2)OCO3)cc1`, the growth was 25.5% with SR leukemia; 77% in the experiment with RPMI-8226 leukemia; 94% in the experiment with OVCAR-8 ovarian; 112% with OVCAR-5 ovarian; 82.8% with SK-OV-3 ovarian; 72.4% in the experiment on IGROV1 ovarian. The growth in the experiment on OVCAR-3 ovarian is 73.8%; with HS 578T breast it was 83.8%; in the experiment with NCI/ADR-RES ovarian it was 44.5%; in the experiment with T-47D breast it was 64.1%; with BT-549 breast, 87.1%; with MDA-MB-435 melanoma it was -11.1% (active). In addition, the growth is 32% in the experiment on SW-620 colon; 49.7% in the experiment with MCF7 breast; 72.8% with HCT-116 colon; 74.3% in the experiment on HCC-2998 colon; 26.1% in the experiment on KM12 colon.

`CCC(O)CC(CC)CO` (stereo not given): the growth in the experiment with SR leukemia is 108%; with RPMI-8226 leukemia, 111%; in the experiment on OVCAR-8 ovarian it was 104%; with OVCAR-5 ovarian it was 104%; with SK-OV-3 ovarian, 115%; in the experiment with IGROV1 ovarian, 114%. The growth with OVCAR-3 ovarian is 130%; with HS 578T breast, 130%; with NCI/ADR-RES ovarian, 110%; in the experiment with T-47D breast, 115%; in the experiment on MDA-MB-435 melanoma, 114%; with SW-620 colon it was 110%. Also, the growth is 97.8% in the experiment with MCF7 breast, 100% in the experiment with HCT-116 colon, 109% in the experiment on HCC-2998 colon and 128% with KM12 colon.

As to `CCn1c(=O)n(C)c2c(=O)n(C)c(=O)n(C)c21`, the growth with SR leukemia is 101%; with RPMI-8226 leukemia, 106%; in the experiment with OVCAR-8 ovarian, 101%; in the experiment with OVCAR-5 ovarian, 108%; in the experiment on OVCAR-4 ovarian, 111%; in the experiment with SK-OV-3 ovarian it was 106%. Besides, the growth in the experiment on IGROV1 ovarian is 122%; in the experiment on HS 578T breast, 110%; in the experiment on NCI/ADR-RES ovarian, 105%; in the experiment with T-47D breast it was 98%; in the experiment on BT-549 breast, 101%; with MDA-MB-435 melanoma, 98.6%. Further, the growth with SW-620 colon was 107%; in the experiment with MCF7 breast, 103%; with HCT-116 colon, 109%; in the experiment with HCC-2998 colon, 87.8%.

Regarding `CCC(C)(O)c1ccc(C)cc1` (stereo not given), the growth with SR leukemia is 105%; in the experiment with RPMI-8226 leukemia it was 96.7%; in the experiment on OVCAR-8 ovarian, 104%; in the experiment on OVCAR-5 ovarian, 101%; in the experiment with OVCAR-4 ovarian, 106%; with SK-OV-3 ovarian, 97.8%. The growth is 107% in the experiment with OVCAR-3 ovarian; 112% in the experiment on HS 578T breast; 110% in the experiment on NCI/ADR-RES ovarian; 104% in the experiment with T-47D breast; 105% in the experiment on BT-549 breast; 106% in the experiment on MDA-MB-435 melanoma. In addition, the growth in the experiment on SW-620 colon is 98.2%; with MCF7 breast it was 100%; with HCT-116 colon, 108%; in the experiment with HCC-2998 colon, 105%; with KM12 colon it was 100%.

As for `O=[N+]([O-])c1cccc2nsnc12`, the growth is 99.8% with SR leukemia; 104% in the experiment on RPMI-8226 leukemia; 93.4% in the experiment on OVCAR-8 ovarian; 122% with OVCAR-5 ovarian; 114% in the experiment on OVCAR-4 ovarian; 94.1% with SK-OV-3 ovarian. In addition, the growth with OVCAR-3 ovarian was 107%; in the experiment on HS 578T breast, 101%; in the experiment on NCI/ADR-RES ovarian, 110%; in the experiment on T-47D breast it was 103%; in the experiment with BT-549 breast, 106%; in the experiment with MDA-MB-435 melanoma, 111%. In addition, the growth with SW-620 colon is 104%; in the experiment on MCF7 breast, 93.5%; with HCT-116 colon, 99.1%; with HCC-2998 colon it was 111%; in the experiment on KM12 colon, 104%.

Take `CCc1ccc(/C(C#N)=C/C=C/c2ccccc2)cc1`: the growth with SR leukemia was 3.53% (active); in the experiment on RPMI-8226 leukemia, 3.92% (active); in the experiment with OVCAR-8 ovarian it was 34.3%; in the experiment with OVCAR-5 ovarian it was 77.7%; in the experiment with IGROV1 ovarian, 35.9%; in the experiment on OVCAR-3 ovarian it was -11.2% (active). The growth in the experiment on HS 578T breast was 39.7%; in the experiment with NCI/ADR-RES ovarian, 8.57% (active); in the experiment on T-47D breast it was 35.3%; in the experiment on BT-549 breast, 68.5%; in the experiment with MDA-MB-435 melanoma it was -17.5% (active); in the experiment on SW-620 colon it was 21%. Also, the growth was 16.2% with MCF7 breast, 33.5% in the experiment with HCT-116 colon, 60.8% with HCC-2998 colon and 35.1% with KM12 colon.

Turning to `Nc1ncnc2c1nc(N)n2C1OC(CO)C(O)C1O` (stereo not given), the growth is -3.14% (active) in the experiment with SR leukemia; 5.98% (active) in the experiment on RPMI-8226 leukemia; 2.25% (active) in the experiment with OVCAR-8 ovarian; -12.9% (active) with OVCAR-5 ovarian; -2.8% (active) in the experiment with OVCAR-4 ovarian; -12.9% (active) in the experiment with OVCAR-3 ovarian. For the same molecule, the growth with HS 578T breast is -13.9% (active); in the experiment on NCI/ADR-RES ovarian, -45.2% (active); in the experiment on T-47D breast, -46.3% (active); in the experiment with BT-549 breast, -83.6% (active); in the experiment on MDA-MB-435 melanoma it was -80.3% (active); in the experiment with SW-620 colon, -11.8% (active). Moreover, the growth with MCF7 breast was -20.5% (active); in the experiment with HCT-116 colon, 1.19% (active); with HCC-2998 colon it was -82% (active); in the experiment with KM12 colon it was -77.3% (active).

As for `C=CCOC(=O)C(=O)OCC=C`, the growth in the experiment with SR leukemia is 82.1%; with RPMI-8226 leukemia, 103%; in the experiment with OVCAR-8 ovarian, 101%; in the experiment on OVCAR-5 ovarian it was 97.5%; in the experiment with OVCAR-4 ovarian, 110%; with SK-OV-3 ovarian it was 105%. Further, the growth is 118% in the experiment with OVCAR-3 ovarian; 130% in the experiment with HS 578T breast; 117% in the experiment on NCI/ADR-RES ovarian; 93.9% in the experiment on T-47D breast; 120% with MDA-MB-435 melanoma; 103% in the experiment with SW-620 colon. The growth was 101% in the experiment on MCF7 breast, 101% in the experiment with HCT-116 colon, 107% with HCC-2998 colon and 102% with KM12 colon.

Turning to `CC(=O)Cc1ccc(-c2ccccc2)cc1`, the growth was 102% in the experiment with SR leukemia; 97.5% with RPMI-8226 leukemia; 104% with OVCAR-8 ovarian; 112% in the experiment on OVCAR-5 ovarian; 109% in the experiment on OVCAR-4 ovarian; 108% in the experiment with SK-OV-3 ovarian. Further, the growth in the experiment on OVCAR-3 ovarian was 113%; with HS 578T breast, 99.4%; in the experiment with NCI/ADR-RES ovarian it was 103%; with T-47D breast, 97.6%; in the experiment on BT-549 breast, 109%; in the experiment with MDA-MB-435 melanoma, 114%. Besides, the growth with SW-620 colon is 108%; in the experiment with MCF7 breast, 93.3%; in the experiment on HCT-116 colon, 103%; in the experiment with HCC-2998 colon it was 101%; with KM12 colon, 101%.

The values above are taken from PubChem BioAssay (NCI).
